The campaign covered roughly 5,500 compounds. About 2,000 (36%) were called active. About 18% were inconclusive and are not listed. Rule as the data show it: active = normalized growth mostly below about 0.91 (no sharp cut-off); inconclusive = no clear call, values can overlap the other calls; inactive = mostly above about 0.92. The list shows a part of the results.
Assay: chemical genetic growth profiling, strain panel (AID 1159580);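 also: tested at 20 µM; growth read once vehicle control cultures reached saturation at 30 °C; 1 = growth at the plate median or of vehicle wells; lower values mean less growth of the strain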
Settings: growth OD

Measured: normalized growth

CCc1ccc(CCOc2ccc(CC3SC(=O)NC3=O)cc2)nc1 (configuration not stated)
inactive: S. cerevisiae deletion strains, locus YJR075W, strain HOC1, hits give low values 0.997 | S. cerevisiae deletion strains, locus YKL009W, strain mrt4, hits give low values 1.01 | S. cerevisiae deletion strains, locus YKL068W, hits give low values 0.991 | S. cerevisiae deletion strains, locus YKL085W, strain MDH1 (second series), hits give low values 0.991 | S. cerevisiae deletion strains, locus YKL085W, strain MDH1, hits give low values 0.991 | S. cerevisiae deletion strains, locus YKL160W, strain elf1, hits give low values 1.02 | S. cerevisiae deletion strains, locus YKL190W, strain CNB1, hits give low values 1.02 | S. cerevisiae deletion strains, locus YKR001C, strain vps1, hits give low values 0.977 | S. cerevisiae deletion strains, locus YKR026C, strain gcn3, hits give low values 1.01 | S. cerevisiae deletion strains, locus YKR091W, strain srl3, hits give low values 0.999 | S. cerevisiae deletion strains, locus YLL001W, strain dnm1, hits give low values 1 | S. cerevisiae deletion strains, locus YLL026W, hits give low values 1.02 | S. cerevisiae deletion strains, locus YLL041C, strain sdh2, hits give low values 1.01 | S. cerevisiae deletion strains, locus YLR027C, strain aat2, hits give low values 1.01 | S. cerevisiae deletion strains, locus YLR039C, strain RIC1, hits give low values 0.914 | S. cerevisiae deletion strains, locus YLR058C, strain SHM2, hits give low values 1.01 | S. cerevisiae deletion strains, locus YLR102C, strain apc9, hits give low values 0.988 | S. cerevisiae deletion strains, locus YLR113W, strain HOG1, hits give low values 1.01 | S. cerevisiae deletion strains, locus YLR221C, strain rsa3, hits give low values 1.01 | S. cerevisiae deletion strains, locus YLR258W, strain gsy2, hits give low values 1.02 | S. cerevisiae deletion strains, locus YLR262C, strain YPT6 (second series), hits give low values 0.99 | S. cerevisiae deletion strains, locus YLR262C, strain YPT6, hits give low values 0.88 | S. cerevisiae deletion strains, locus YLR268W, strain sec22, hits give low values 0.993 | S. cerevisiae deletion strains, locus YLR320W, strain mms22, hits give low values 1.01 | S. cerevisiae deletion strains, locus YLR330W, strain CHS5, hits give low values 1.01 | S. cerevisiae deletion strains, locus YLR342W, strain FKS1 (second series), hits give low values 0.985 | S. cerevisiae deletion strains, locus YLR342W, strain FKS1, hits give low values 1.02 | S. cerevisiae deletion strains, locus YLR357W, strain rsc2, hits give low values 1.03 | S. cerevisiae deletion strains, locus YLR370C, strain arc18, hits give low values 1.01 | S. cerevisiae deletion strains, locus YLR371W, strain rom2, hits give low values 0.989 | S. cerevisiae deletion strains, locus YLR384C, strain iki3, hits give low values 1.01 | S. cerevisiae deletion strains, locus YLR418C, strain cdc73, hits give low values 0.969 | S. cerevisiae deletion strains, locus YML016C, strain PPZ1, hits give low values 0.997 | S. cerevisiae deletion strains, locus YML032C, strain rad52, hits give low values 0.998 | S. cerevisiae deletion strains, locus YML120C, strain ndi1, hits give low values 1.02 | S. cerevisiae deletion strains, locus YML124C, strain tub3, hits give low values 0.992 | S. cerevisiae deletion strains, locus YMR058W, strain fet3, hits give low values 1.01 | S. cerevisiae deletion strains, locus YMR078C, strain ctf18, hits give low values 0.985 | S. cerevisiae deletion strains, locus YMR125W, strain sto1, hits give low values 1.02 | S. cerevisiae deletion strains, locus YMR129W, hits give low values 1 | S. cerevisiae deletion strains, locus YMR205C, strain PFK2, hits give low values 0.997 | S. cerevisiae deletion strains, locus YMR223W, strain ubp8, hits give low values 0.995 | S. cerevisiae deletion strains, locus YMR231W, strain pep5, hits give low values 0.995 | S. cerevisiae deletion strains, locus YMR263W, strain SAP30, hits give low values 1.04 | S. cerevisiae deletion strains, locus YMR307W, strain GAS1, hits give low values 0.938 | S. cerevisiae deletion strains, locus YNL067W, strain RPL9B, hits give low values 1.06 | S. cerevisiae deletion strains, locus YNL071W, strain lat1, hits give low values 1.01 | S. cerevisiae deletion strains, locus YNL128W, strain TEP1, hits give low values 1.04 | S. cerevisiae deletion strains, locus YNL153C, strain GIM3, hits give low values 1 | S. cerevisiae deletion strains, locus YNL183C, strain NPR1, hits give low values 0.963 | S. cerevisiae deletion strains, locus YNL209W, strain ssb2, hits give low values 0.997 | S. cerevisiae deletion strains, locus YNL233W, strain BNI4, hits give low values 1.01 | S. cerevisiae deletion strains, locus YNL248C, strain rpa49, hits give low values 1.02 | S. cerevisiae deletion strains, locus YNL250W, strain rad50, hits give low values 0.995 | S. cerevisiae deletion strains, locus YNL271C, strain bni1, hits give low values 1 | S. cerevisiae deletion strains, locus YNL298W, strain CLA4, hits give low values 0.997 | S. cerevisiae deletion strains, locus YNL307C, strain MCK1, hits give low values 0.994 | S. cerevisiae deletion strains, locus YNL322C, strain KRE1 (second series), hits give low values 1.02 | S. cerevisiae deletion strains, locus YNL322C, strain KRE1, hits give low values 0.994 | S. cerevisiae deletion strains, locus YNR049C, strain mso1, hits give low values 1.01 | S. cerevisiae deletion strains, locus YNR052C, strain pop2, hits give low values 1.01 | S. cerevisiae deletion strains, locus YOL006C, strain TOP1, hits give low values 1 | S. cerevisiae deletion strains, locus YOL012C, strain htz1 1.21 | S. cerevisiae deletion strains, locus YOL147C, strain pex11, hits give low values 0.996 | S. cerevisiae deletion strains, locus YOR001W, strain rrp6, hits give low values 1.01 | S. cerevisiae deletion strains, locus YOR061W, strain CKA2, hits give low values 0.999 | S. cerevisiae deletion strains, locus YOR069W, strain VPS5, hits give low values 1 | S. cerevisiae deletion strains, locus YOR070C, strain gyp1, hits give low values 1.01 | S. cerevisiae deletion strains, locus YOR080W, strain dia2, hits give low values 1.01 | S. cerevisiae deletion strains, locus YOR083W, strain WHI5, hits give low values 1 | S. cerevisiae deletion strains, locus YOR106W, strain vam3, hits give low values 1.02 | S. cerevisiae deletion strains, locus YOR136W, strain idh2, hits give low values 1 | S. cerevisiae deletion strains, locus YOR144C, strain elg1, hits give low values 0.993 | S. cerevisiae deletion strains, locus YOR184W, strain ser1, hits give low values 0.971 | S. cerevisiae deletion strains, locus YOR231W, strain MKK1, hits give low values 0.98 | S. cerevisiae deletion strains, locus YOR265W, strain rbl2, hits give low values 1.01 | S. cerevisiae deletion strains, locus YOR270C, strain vph1, hits give low values 1.04 | S. cerevisiae deletion strains, locus YOR290C, strain snf2, hits give low values 1 | S. cerevisiae deletion strains, locus YOR316C, strain cot1, hits give low values 0.997 | S. cerevisiae deletion strains, locus YPL051W, strain arl3, hits give low values 1.01 | S. cerevisiae deletion strains, locus YPL055C, strain LGE1, hits give low values 1.02 | S. cerevisiae deletion strains, locus YPL078C, strain atp4, hits give low values 1.01 | S. cerevisiae deletion strains, locus YPL106C, strain sse1, hits give low values 1.02 | S. cerevisiae deletion strains, locus YPL240C, strain hsp82, hits give low values 1.02 | S. cerevisiae deletion strains, locus YPL241C, strain CIN2, hits give low values 1 | S. cerevisiae deletion strains, locus YPL256C, strain CLN2, hits give low values 0.936 | S. cerevisiae deletion strains, locus YPR119W, strain clb2, hits give low values 0.989 | S. cerevisiae deletion strains, locus YPR141C, strain kar3, hits give low values 0.994 | S. cerevisiae deletion strains, locus YPR163C, strain tif3, hits give low values 0.999 | S. cerevisiae deletion strains, locus YPR167C, strain met16, hits give low values 0.996 | S. cerevisiae deletion strains, strain wtn01, hits give low values 0.99 | S. cerevisiae strains, strain wild type, hits give low values 1.01
